Compounds without any hit were thinned out: in the full panel of roughly 83,000, 20% have a hit.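 For each line, cells grew in 96-well plates with the test compound present at a single concentration for 48 hours.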 Active and inactive are the calls of the source. The calls were made as follows: active = growth percent below 10; inactive = the rest.

This test relates to HL-60(TB) leukemia. Nature of the test: NCI-60 one-dose screen, 48 h (100 = growth as untreated, 0 = no growth, -100 = all killed). To be noted: 10 µM unless noted.
`COc1cc(Cc2cc(OC)c(O)c(OC)c2)cc(OC)c1O`: the growth was 44% (inactive).

On to `C/C(=N\NC(=O)c1ccc(C(C)(C)C)cc1)c1ccc(O)cc1O`, for which the growth was 9.36% (active).

Turning to `C[C@]1(O)CC(=O)[C@]2(O)C3=C(C=C[C@]2(O)C1)C(=O)c1c(O)cccc1C3=O`, the growth was -43.8% (active).

Consider `CCN1C(=O)N(CC)C2Nn3c(s/c(=C\c4ccccc4F)c3=O)=NC21` (stereo not given), for which the growth is 7.77% (active).

Consider `O=C(NC1CCCC1)c1ccc(N2CCC(NCc3cccc(C(F)(F)F)c3)CC2)cc1`, for which the growth is 66.5% (inactive).

Regarding `CCCC(=O)Oc1ccc2ccccc2c1`, the growth is 98.5% (inactive).

Turning to `CC1=C(C(=O)Nc2nc(-c3ccc(Cl)cc3)cs2)[C@H](c2ccc(O)cc2)NC(=O)N1`, the growth was 98.7% (inactive).

On to `COc1ccc(/C=C/C(=O)N2CCC(O)CC2)cc1OC1CCCC1`, for which the growth is 101% (inactive).

As for `O=CN1N=C(c2ccc3c(c2)OCO3)CC1c1cccc(Nc2ccnc3cc(C(F)(F)F)ccc23)c1` (stereo not given), the growth was 72.8% (inactive).

Consider `Cc1ccccc1N=C(N)Nc1ccccc1C` (tested in a mixture with another compound), for which the growth was -25% (active).

`CC(C)(C)C(=O)CCCCCCCC/C=C/CCCC(O)c1ccco1` (stereo not given): the growth was 75% (inactive).

For `CC/C(=C(/c1ccc(OCCN(C)C)cc1)c1ccc(OC(=O)CCC(=O)c2c(C)[nH]c(/C=C3\N=C(c4ccc[nH]4)C=C3OC)c2C)cc1)c1ccccc1`, the growth was 24.2% (inactive).

With `COc1cc(/C=C/C(=O)c2c(C)oc3nc[nH]c(=O)c23)cc(OC)c1OC`, the growth was 65.9% (inactive).

Take `O=C1OC(c2ccccc2)=N/C1=C\c1ccc([N+](=O)[O-])cc1`: the growth was 119% (inactive).

For the compound `O=C(CC(O)c1ccncc1)c1ccccc1` (stereo not given), the growth was 100% (inactive).

As to `N#C/C(=C\c1ccc(Br)cc1)n1nnc2cc(F)c(F)cc21`, the growth was -16.2% (active).

With `CCNc1nc(C(F)(F)F)nc2c1sc(=S)n2-c1ccccc1`, the growth was 98.9% (inactive).

As to `O=C(Nn1cnc2ccccc21)N1CCCC1`, the growth is 87.1% (inactive).

Consider `COc1ccc(-n2c(-c3ccc(NC(=O)CCCl)cc3)nnc2-c2cc(OC)c(OC)c(OC)c2)cc1`, for which the growth was -12.6% (active).

Turning to `Nc1ccc2ccccc2c1-c1c(N)ccc2ccccc12`, the growth was 2.94% (active).

For the compound `COC(=O)c1cc(=O)nc(N/N=C/c2ccc(C)cc2)s1`, the growth is 105% (inactive).

As for `OC1OC(COC(c2ccccc2)(c2ccccc2)c2ccccc2)C(O)C(O)C1O` (stereo not given), the growth was 97.4% (inactive).

On to `CN1CCN(c2nc3scc(-c4ccccc4)c3c(=O)[nH]2)CC1`, for which the growth is 90.8% (inactive).

`CCCCN(CC)CC(CC)Nc1cc(OC)cc2cccnc12` (stereo not given): the growth is 126% (inactive).

Consider `N#Cc1c2c([nH]c(=O)c1C(N)=O)CCCCC2`, for which the growth was 104% (inactive).

On to `CCOc1ccc(N2C(N)=NC(N)=NC2(C)C)cc1`, for which the growth was 16.4% (inactive).

Regarding `COC(=O)c1c2c(c(C)[n+]([O-])c1C)C(=O)C=C(NCc1ccc(F)c(Cl)c1)C2=O`, the growth is -28.9% (active).

On to `CCOC(=O)C1=C(CC(O)c2ccc(OC)cc2OC)NC(=O)NC1c1ccccc1` (stereo not given), for which the growth is -33.9% (active).

`CC(C)n1nc(-c2ccc3oc(N)nc3c2)c2c(N)ncnc21`: the growth is 11.4% (inactive).

Turning to `C=CC(=O)N1CC2(CCC(n3nc(-c4ccc(Oc5ccccc5)cc4)c4c(N)ncnc43)CC2)C1`, the growth was -38.5% (active).

On to `CN(C)CCCn1c2c(c3cnccc3c1=O)C(=O)c1ccccc1-2`, for which the growth was 2.29% (active).

On to `COC(=O)/C=C1/CCC2C3CCC4=CC(=O)C(Br)CC4(C)C3C(=O)CC12C` (stereo not given), for which the growth was 75.1% (inactive).

In the case of `Cl.Fc1c[c-]c(-c2ccccn2)c(F)c1.[Pt].c1ccc([PH+](c2ccccc2)c2ccccc2[PH+](c2ccccc2)c2ccccc2)cc1`, the growth was -24.7% (active).

`CC(=O)OC1Oc2ccccc2-c2oc(=O)c(-c3ccc(F)cc3)cc21` (stereo not given): the growth was 97.3% (inactive).

As to `COc1cccc(C(Cc2ccccc2)Nc2ccccc2)c1OC` (stereo not given), the growth was 96.3% (inactive).

Consider `CN(C)c1ccc(/C=N/N=C(N)N)cc1`, for which the growth is 59.2% (inactive).

As for `ClC1=C(Cl)C(Cl)=C(Cl)C1=Cc1ccccc1`, the growth was -8.87% (active).

Consider `C=C1C(=O)O[C@H]2[C@H]1CC/C(COC(=O)NCc1c[nH]c3ccccc13)=C\CC[C@@]1(C)O[C@@H]21`, for which the growth is -46.8% (active).

In the case of `COc1ccc(C2=NN(C=O)C(c3cccc(Nc4ccnc5cc(Cl)ccc45)c3)C2)cc1` (stereo not given), the growth is -13.1% (active).

Consider `CNC(=O)c1c(I)c(NC(C)=O)c(I)c(C(=O)O)c1I`, for which the growth is 122% (inactive).

Values taken from PubChem BioAssay (NCI).
